Measurements published in PubChem BioAssay (NCI).
The panel holds about 79,000 compounds, 15% with a hit somewhere; the sample as a whole holds those more often. Unmarked numbers belong to inactive results. The source made the active and inactive calls. No stated cut-off is given here; in the data, active means growth inhibition above about 70%; inactive means the rest.

Tests used:
[1] = NCI Yeast Anticancer Drug Screen. Data for the rad50 strain (AID 155);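 further: 0% = growth of vehicle-only cultures of the same strain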; settings: S. cerevisiae rad50 strain growth inhibition, active compounds read high
Summary of the method: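 Readout: growth inhibition relative to vehicle-treated cultures. Compound exposure was carried out in a genetically defined yeast strain deficient in DNA damage repair.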

[2] = NCI Yeast Anticancer Drug Screen. Data for the mec2-1 strain (AID 157); settings: S. cerevisiae mec2-1 strain, active compounds read high
Summary of the method: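 mec2-1 yeast strain, carrying an alteration in DNA damage repair or cell cycle control, was exposed to compounds; growth inhibition was measured relative to vehicle-treated controls.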

[3] = NCI Yeast Anticancer Drug Screen. Data for the sgs1 mgt1 strain (AID 161);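 further: 0% = growth of cultures given vehicle only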; settings: S. cerevisiae sgs1 mgt1 strain, active compounds read high
Summary of the method: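 Percent growth inhibition was derived by comparing compound-exposed mutant yeast with vehicle-exposed cultures. The strain carries alterations in DNA damage repair.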

[4] = NCI Yeast Anticancer Drug Screen. Data for the cln2 rad14 strain (AID 165);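 further: 0% = growth equal to vehicle treated cultures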; settings: S. cerevisiae cln2 rad14 strain, active compounds read high
Summary of the method: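 Yeast carrying cln2 and rad14 alterations (cell cycle control and DNA damage repair) were exposed to compounds. Growth inhibition was measured against vehicle-treated controls.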

[5] = NCI Yeast Anticancer Drug Screen. Data for the bub3 strain (AID 167); settings: S. cerevisiae bub3 mutant strain, active compounds read high
Summary of the method: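 Readout: yeast growth inhibition, expressed relative to vehicle-only wells. The test organism is a mutant strain from a panel with lesions in DNA repair or checkpoint genes.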

[6] = NCI Yeast Anticancer Drug Screen. Data for the mlh1 rad18 strain (AID 175); settings: S. cerevisiae mlh1 rad18 strain growth inhibition, active compounds read high
Summary of the method: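 Growth inhibition of the yeast strain was measured after compound exposure and expressed relative to vehicle-treated controls. The strain carries defined defects in DNA damage repair.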

[7] = at 5.0 µM (retest, dose inferred, filed as 0.5)
[8] = at 50.0 µM (retest, dose inferred, filed as 5.0)

Compound | growth inhibition [1, 7] | growth inhibition [1, 8] | growth inhibition ([1]; at 50.0 µM) | growth inhibition [2, 7] | growth inhibition [2, 8] | growth inhibition ([2]; at 50.0 µM) | growth inhibition [3, 7] | growth inhibition [3, 8] | growth inhibition ([3]; at 50.0 µM) | growth inhibition [4, 7] | growth inhibition [4, 8] | growth inhibition ([4]; at 50.0 µM) | growth inhibition [5, 7] | growth inhibition [5, 8] | growth inhibition ([5]; at 50.0 µM) | growth inhibition [6, 7] | growth inhibition [6, 8] | growth inhibition ([6]; at 50.0 µM)
NN(Cc1ccccc1)c1ccccc1 | 50% | 83% (active) | 89.3% (active) | 47% | 87% (active) | 91.7% (active) | 20% | 100% (active) | 91.8% (active) | 43% | 99% (active) | 90% (active) | 40% | 99% (active) | 90.5% (active) | 27% | 77% (active) | 88.6% (active)
O=C1CCC(Cc2ccc(Cl)cc2Cl)C(=O)N1 (configuration not stated) | -8% | 3% | -7.6% | -3% | -6% | 6.15% | 45% | 95% (active) | 92.8% (active) | -4% | -2% | -68.7% | -4% | 0% | -47.7% | -5% | 3% | -7%
COC(=O)C1=CCC[C@H]2C1(C)CCC(C)C21CC(c2ccoc2)OC1=O (some centres not stated) | -8% | 75% (active) | 50.5% | 8% | 85% (active) | 55.6% | 10% | 90% (active) | 72.2% (active) | -16% | 14% | 28.9% | -8% | 83% (active) | 67.2% | 10% | 87% (active) | 76.2% (active)
CC(=O)OC1CC2Cc3ccccc3C3(O)COC213 (configuration not stated) | -1% | 48% | 49.2% | 6% | 75% (active) | 45.4% | 6% | 76% (active) | 76.7% (active) | 3% | 17% | 14.1% | -7% | 59% | 59% | -2% | 83% (active) | 31.1%
O=C1NN=C(c2ccc(Cl)cc2)CC1C1C(=O)N(c2ccccc2)N=C1c1ccccc1 (configuration not stated) | 96% (active) | 96% (active) | 98.5% (active) | 96% (active) | 98% (active) | 98.9% (active) | 95% (active) | 98% (active) | 99.3% (active) | 88% (active) | 97% (active) | 96.3% (active) | 97% (active) | 95% (active) | 97.8% (active) | 97% (active) | 96% (active) | 98.3% (active)
COc1ccc2cc(C3CCCC3(C)CC(=O)O)ccc2c1 (configuration not stated) | 7% | 11% | 57.2% | 11% | 10% | 39.9% | 4% | 8% | 62.1% | 3% | 7% | 11.1% | 2% | 2% | 3.85% | 1% | 9% | 64.5%
COc1ccc(OC)c2c(=S)c3ccccc3[nH]c12 | -1% | 75% (active) | 85.3% (active) | 0% | 44% | 26.2% | -5% | 43% | 60.6% | -5% | -5% | 40.6% | -6% | 37% | 60.2% | -5% | 65% | 91.1% (active)
CC(C)(C)c1ccc(Br)c(CCC(=O)NO)c1 | -2% | 94% (active) | 97% (active) | -1% | 98% (active) | 98.6% (active) | -15% | 96% (active) | 97% (active) | -3% | 91% (active) | 98.7% (active) | -1% | 96% (active) | 97.7% (active) | 9% | 98% (active) | 97.8% (active)
S=C(Nc1cc(Cl)cc(Cl)c1)SCc1ccccc1 | 33% | 78% (active) | 99.1% (active) | 25% | 54% | 99.5% (active) | 30% | 74% (active) | 99.2% (active) | -9% | 48% | 98.7% (active) | 4% | 68% | 99.2% (active) | 31% | 82% (active) | 99.3% (active)
